Measured values published in PMC7862700, “An all-to-all approach to the identification of sequence-specific readers for epigenetic DNA modifications on cytosine”.

Assays:
Assay in all cases: DAPPL (digital affinity profiling via proximity ligation, sequencing); 10 mM Tris-HCl pH 7.5, 50 mM NaCl, 1 mM DTT, 4% glycerol, room temperature, 30 min; GST-TFs on glutathione beads, 16-mer random dsDNA library, 0.1% formaldehyde crosslink after washing; high values mean tight binding
FEV = target: T1, FEV (Homo sapiens, UniProt Q99581 1-238); conditions: protein: recombinant; tags: N-terminal GST; dsDNA, one strand shown
T1 sequence: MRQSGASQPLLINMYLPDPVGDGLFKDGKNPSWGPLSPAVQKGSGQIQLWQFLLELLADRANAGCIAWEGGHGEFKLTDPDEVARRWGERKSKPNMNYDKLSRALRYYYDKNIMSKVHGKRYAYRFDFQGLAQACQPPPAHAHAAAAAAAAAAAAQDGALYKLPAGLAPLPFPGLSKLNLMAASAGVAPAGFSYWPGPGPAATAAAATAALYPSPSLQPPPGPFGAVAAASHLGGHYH
Procedure, shortened: (§1)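 In yeast, human transcription factors were expressed with a GST fusion, then pulled down on glutathione beads and given DNA barcodes. Pooled with a tag-only sample, they were exposed to 200 nmole of a 16-mer random double-stranded DNA library (Tris/NaCl/DTT/glycerol buffer, room temperature, 30 min), washed, crosslinked with 0.1% formaldehyde, proximity-ligated using BsaI/T4 ligase for 1 h at 37 °C, PCR-amplified and read on an Illumina NextSeq500. Each hexamer's frequency of reads for a factor, divided by the matching frequency for the tag-only sample, gives the binding signal.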

ETV5 = ETV5 (Homo sapiens, UniProt P41161 1-510); conditions: protein: recombinant; tags: N-terminal GST; dsDNA, one strand shown
Procedure, shortened: as §1

HSF1 = HSF1 (Homo sapiens, UniProt Q00613 1-529); conditions: protein: recombinant; tags: N-terminal GST; chain copies: 3; dsDNA, one strand shown
Procedure, shortened: as §1

SPIC = target: T2, SPIC (Homo sapiens, UniProt Q8N5J4 1-248); conditions: protein: recombinant; tags: N-terminal GST; dsDNA, one strand shown
T2 sequence: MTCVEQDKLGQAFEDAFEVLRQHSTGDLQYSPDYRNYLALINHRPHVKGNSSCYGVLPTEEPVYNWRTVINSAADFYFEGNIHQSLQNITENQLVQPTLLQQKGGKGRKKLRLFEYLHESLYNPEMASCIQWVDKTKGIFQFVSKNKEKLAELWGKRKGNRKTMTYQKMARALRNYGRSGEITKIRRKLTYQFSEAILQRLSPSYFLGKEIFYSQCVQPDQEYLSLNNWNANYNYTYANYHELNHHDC
Procedure, shortened: as §1

ELF4 = ELF4 (Homo sapiens, UniProt Q99607 1-663); conditions: protein: recombinant; tags: N-terminal GST; dsDNA, one strand shown
Procedure, shortened: as §1

ELK4 = target: T3, ELK4 (Homo sapiens, UniProt P28324-2 1-405); conditions: protein: recombinant; tags: N-terminal GST; dsDNA, one strand shown
T3 sequence: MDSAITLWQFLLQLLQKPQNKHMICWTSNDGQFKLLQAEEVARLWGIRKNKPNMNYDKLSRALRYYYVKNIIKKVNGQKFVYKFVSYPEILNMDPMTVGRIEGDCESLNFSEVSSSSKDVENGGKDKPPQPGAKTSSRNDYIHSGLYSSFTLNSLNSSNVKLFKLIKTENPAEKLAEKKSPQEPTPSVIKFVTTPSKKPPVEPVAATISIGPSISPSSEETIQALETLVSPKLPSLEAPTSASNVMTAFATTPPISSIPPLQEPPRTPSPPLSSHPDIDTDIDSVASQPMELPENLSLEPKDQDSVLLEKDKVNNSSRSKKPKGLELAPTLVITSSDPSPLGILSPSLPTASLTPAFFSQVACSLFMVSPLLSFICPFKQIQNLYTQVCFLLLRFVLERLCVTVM
Procedure, shortened: as §1

ETV2 = target: T4, ETV2 (Homo sapiens, UniProt O00321 1-342); conditions: protein: recombinant; tags: N-terminal GST; dsDNA, one strand shown
T4 sequence: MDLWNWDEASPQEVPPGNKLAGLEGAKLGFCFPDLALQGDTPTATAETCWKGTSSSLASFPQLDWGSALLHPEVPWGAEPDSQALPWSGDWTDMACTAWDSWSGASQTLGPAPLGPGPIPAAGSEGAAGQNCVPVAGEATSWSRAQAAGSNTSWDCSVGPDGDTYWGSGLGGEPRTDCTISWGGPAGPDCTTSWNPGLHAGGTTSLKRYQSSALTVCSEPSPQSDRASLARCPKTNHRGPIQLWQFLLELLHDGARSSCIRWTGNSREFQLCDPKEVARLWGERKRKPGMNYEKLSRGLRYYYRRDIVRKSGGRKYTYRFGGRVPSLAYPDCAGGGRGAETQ
Procedure, shortened: as §1

ELF3 = target: T5, ELF3 (Homo sapiens, UniProt P78545 1-371); conditions: protein: recombinant; tags: N-terminal GST; dsDNA, one strand shown
T5 sequence: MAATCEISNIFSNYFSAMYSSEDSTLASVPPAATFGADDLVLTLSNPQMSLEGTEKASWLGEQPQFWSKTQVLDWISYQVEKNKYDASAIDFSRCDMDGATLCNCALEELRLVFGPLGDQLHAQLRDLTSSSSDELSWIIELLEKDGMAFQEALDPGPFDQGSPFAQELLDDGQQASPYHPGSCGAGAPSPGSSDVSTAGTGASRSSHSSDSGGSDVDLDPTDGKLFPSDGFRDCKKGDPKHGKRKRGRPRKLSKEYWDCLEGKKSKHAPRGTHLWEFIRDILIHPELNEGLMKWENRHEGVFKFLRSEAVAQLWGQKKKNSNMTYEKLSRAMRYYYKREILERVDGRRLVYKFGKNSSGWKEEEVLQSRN
Procedure, shortened: as §1

CRX = CRX (Homo sapiens, UniProt O43186 1-299); conditions: protein: recombinant; tags: N-terminal GST; dsDNA, one strand shown
Procedure, shortened: as §1

ETV1 = ETV1 (Homo sapiens, UniProt P50549 1-477); conditions: protein: recombinant; tags: N-terminal GST; dsDNA, one strand shown
Procedure, shortened: as §1

ERF = target: T6, ERF (Homo sapiens, UniProt P50548 1-548); conditions: protein: recombinant; tags: N-terminal GST; dsDNA, one strand shown
T6 sequence: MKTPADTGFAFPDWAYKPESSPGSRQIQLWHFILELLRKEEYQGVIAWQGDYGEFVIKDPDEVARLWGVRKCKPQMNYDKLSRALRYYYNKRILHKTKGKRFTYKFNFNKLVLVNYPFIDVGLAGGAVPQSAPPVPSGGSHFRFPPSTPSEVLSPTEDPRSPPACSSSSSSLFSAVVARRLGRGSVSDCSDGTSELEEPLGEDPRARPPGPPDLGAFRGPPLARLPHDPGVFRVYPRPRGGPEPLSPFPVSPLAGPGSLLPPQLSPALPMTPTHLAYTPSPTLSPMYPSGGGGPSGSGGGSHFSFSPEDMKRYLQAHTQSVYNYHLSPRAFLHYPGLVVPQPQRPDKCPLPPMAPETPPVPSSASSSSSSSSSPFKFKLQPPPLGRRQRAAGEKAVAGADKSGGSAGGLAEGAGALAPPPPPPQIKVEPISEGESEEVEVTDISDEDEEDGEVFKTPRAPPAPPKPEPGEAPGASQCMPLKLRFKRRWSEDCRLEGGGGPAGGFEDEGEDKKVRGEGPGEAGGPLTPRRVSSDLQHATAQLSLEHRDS
Procedure, shortened: as §1

ETV3L = target: T7, ETV3L (Homo sapiens, UniProt Q6ZN32 1-361); conditions: protein: recombinant; tags: N-terminal GST; dsDNA, one strand shown
T7 sequence: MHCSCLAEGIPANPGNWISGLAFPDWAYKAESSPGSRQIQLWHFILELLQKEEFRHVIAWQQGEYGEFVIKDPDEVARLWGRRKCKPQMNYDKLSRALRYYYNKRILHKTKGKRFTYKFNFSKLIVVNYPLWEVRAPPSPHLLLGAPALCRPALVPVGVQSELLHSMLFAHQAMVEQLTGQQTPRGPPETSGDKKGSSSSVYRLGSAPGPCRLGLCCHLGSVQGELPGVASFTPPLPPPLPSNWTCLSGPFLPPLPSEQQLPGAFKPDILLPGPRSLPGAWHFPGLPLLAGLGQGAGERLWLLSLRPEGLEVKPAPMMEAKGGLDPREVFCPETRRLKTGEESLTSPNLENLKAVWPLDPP
Procedure, shortened: as §1

ETS2 = target: T8, ETS2 (Homo sapiens, UniProt P15036 1-469); conditions: protein: recombinant; tags: N-terminal GST; dsDNA, one strand shown
T8 sequence: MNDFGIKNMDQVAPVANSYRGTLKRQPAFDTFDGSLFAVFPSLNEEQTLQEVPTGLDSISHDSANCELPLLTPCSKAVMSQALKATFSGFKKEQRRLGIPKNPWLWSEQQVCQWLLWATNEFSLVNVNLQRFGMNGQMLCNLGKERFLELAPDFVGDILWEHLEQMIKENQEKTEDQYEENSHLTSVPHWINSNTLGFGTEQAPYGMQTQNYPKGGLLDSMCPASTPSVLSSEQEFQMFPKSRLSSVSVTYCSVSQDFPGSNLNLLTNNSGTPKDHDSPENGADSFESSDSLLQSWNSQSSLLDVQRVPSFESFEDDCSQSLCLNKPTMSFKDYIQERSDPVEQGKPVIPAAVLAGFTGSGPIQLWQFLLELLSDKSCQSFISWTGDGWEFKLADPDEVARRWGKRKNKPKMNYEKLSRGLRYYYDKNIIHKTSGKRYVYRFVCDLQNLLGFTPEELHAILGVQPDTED
Procedure, shortened: as §1

SPDEF = target: T9, SPDEF (Homo sapiens, UniProt O95238 1-335); conditions: protein: recombinant; tags: N-terminal GST; dsDNA, one strand shown
T9 sequence: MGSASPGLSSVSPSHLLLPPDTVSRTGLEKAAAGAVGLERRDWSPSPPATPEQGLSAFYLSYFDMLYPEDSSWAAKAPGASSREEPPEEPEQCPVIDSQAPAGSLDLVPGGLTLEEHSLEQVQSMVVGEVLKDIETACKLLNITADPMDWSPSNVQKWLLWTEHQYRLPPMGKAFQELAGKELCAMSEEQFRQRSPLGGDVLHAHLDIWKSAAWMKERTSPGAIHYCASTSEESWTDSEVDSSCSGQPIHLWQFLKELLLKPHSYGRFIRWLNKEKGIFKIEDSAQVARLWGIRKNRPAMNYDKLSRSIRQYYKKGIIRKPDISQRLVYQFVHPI
Procedure, shortened: as §1

ETV7 = target: T10, ETV7 (Homo sapiens, UniProt Q9Y603 1-341); conditions: protein: recombinant; tags: N-terminal GST; dsDNA, one strand shown
T10 sequence: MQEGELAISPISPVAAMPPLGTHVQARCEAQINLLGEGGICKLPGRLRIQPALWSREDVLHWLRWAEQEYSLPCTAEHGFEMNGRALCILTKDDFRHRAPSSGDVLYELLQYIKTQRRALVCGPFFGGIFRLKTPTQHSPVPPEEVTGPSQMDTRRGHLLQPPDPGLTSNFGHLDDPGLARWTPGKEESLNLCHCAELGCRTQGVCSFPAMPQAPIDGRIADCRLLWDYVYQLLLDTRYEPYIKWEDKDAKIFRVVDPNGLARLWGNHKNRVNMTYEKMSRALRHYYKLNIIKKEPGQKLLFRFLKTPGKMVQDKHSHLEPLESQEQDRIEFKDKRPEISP
Procedure, shortened: as §1

ELF5 = target: T11, ELF5 (Homo sapiens, UniProt Q9UKW6-2 1-255); conditions: protein: recombinant; tags: N-terminal GST; dsDNA, one strand shown
T11 sequence: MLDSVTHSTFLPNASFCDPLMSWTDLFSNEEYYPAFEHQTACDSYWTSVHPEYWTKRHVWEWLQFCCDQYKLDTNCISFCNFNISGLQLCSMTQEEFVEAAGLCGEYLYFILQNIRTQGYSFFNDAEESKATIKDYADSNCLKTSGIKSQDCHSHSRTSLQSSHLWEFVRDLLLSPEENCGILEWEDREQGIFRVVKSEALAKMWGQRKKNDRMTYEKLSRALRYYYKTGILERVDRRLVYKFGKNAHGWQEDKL
Procedure, shortened: as §1

ETV3 = target: T12, ETV3 (Homo sapiens, UniProt P41162-2 1-143); conditions: protein: recombinant; tags: N-terminal GST; dsDNA, one strand shown
T12 sequence: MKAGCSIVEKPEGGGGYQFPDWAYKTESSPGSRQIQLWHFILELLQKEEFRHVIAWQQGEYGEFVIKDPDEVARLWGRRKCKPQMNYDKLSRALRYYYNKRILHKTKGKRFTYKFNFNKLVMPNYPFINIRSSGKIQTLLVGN
Procedure, shortened: as §1

ETV6 = ETV6 (Homo sapiens, UniProt P41212 1-452); conditions: protein: recombinant; tags: N-terminal GST; dsDNA, one strand shown
Procedure, shortened: as §1

CRX, sequence (O43186 whole entry): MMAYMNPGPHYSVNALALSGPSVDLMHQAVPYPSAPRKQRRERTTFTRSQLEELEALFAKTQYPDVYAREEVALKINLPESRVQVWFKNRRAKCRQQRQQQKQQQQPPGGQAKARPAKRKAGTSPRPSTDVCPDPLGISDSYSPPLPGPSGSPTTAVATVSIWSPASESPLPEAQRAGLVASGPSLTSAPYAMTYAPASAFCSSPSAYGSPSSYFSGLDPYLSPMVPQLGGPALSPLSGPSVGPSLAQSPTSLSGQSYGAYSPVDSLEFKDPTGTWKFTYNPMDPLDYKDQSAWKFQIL
ETV1, sequence (P50549 whole entry): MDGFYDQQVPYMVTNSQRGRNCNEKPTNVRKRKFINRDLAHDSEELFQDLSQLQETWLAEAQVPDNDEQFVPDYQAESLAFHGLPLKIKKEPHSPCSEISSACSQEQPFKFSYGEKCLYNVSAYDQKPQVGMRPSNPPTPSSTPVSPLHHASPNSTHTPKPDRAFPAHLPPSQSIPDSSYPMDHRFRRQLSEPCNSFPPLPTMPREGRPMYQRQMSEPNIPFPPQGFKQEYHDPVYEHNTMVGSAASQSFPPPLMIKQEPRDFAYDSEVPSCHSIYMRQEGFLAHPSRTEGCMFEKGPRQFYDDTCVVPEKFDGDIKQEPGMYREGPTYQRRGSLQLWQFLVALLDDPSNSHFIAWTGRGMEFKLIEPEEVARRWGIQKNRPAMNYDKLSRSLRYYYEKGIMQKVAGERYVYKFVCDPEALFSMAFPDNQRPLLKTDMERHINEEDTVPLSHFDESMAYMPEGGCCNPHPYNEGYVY
HSF1, sequence (Q00613 whole entry): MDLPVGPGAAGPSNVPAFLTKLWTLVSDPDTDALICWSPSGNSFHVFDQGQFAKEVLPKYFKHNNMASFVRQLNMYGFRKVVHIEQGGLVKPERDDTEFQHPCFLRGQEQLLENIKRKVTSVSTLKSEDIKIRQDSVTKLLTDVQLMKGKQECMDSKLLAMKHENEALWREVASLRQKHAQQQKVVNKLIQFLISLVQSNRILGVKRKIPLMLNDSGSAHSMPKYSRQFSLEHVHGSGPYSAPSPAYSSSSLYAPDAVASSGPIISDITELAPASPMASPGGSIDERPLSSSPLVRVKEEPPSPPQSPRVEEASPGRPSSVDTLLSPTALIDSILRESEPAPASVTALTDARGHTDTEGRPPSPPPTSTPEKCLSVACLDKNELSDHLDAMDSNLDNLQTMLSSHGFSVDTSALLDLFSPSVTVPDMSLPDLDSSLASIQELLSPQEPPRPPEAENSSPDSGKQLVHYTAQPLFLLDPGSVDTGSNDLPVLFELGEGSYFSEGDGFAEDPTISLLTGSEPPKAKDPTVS
ETV5, sequence (P41161 whole entry): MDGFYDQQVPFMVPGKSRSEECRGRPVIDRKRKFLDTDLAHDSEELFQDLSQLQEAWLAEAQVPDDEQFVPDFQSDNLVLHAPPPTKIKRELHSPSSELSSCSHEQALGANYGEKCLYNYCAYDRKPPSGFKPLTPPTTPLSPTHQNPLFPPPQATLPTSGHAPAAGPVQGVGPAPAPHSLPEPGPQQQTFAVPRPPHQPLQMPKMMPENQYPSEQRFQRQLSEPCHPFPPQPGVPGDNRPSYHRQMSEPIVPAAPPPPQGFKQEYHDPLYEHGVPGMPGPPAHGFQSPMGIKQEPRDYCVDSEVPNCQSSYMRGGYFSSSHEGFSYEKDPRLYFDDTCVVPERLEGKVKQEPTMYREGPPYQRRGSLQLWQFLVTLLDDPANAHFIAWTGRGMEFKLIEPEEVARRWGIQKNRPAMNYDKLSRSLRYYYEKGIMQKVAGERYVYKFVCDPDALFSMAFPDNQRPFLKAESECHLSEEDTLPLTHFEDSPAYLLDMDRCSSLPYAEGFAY
ELF4, sequence (Q99607 whole entry): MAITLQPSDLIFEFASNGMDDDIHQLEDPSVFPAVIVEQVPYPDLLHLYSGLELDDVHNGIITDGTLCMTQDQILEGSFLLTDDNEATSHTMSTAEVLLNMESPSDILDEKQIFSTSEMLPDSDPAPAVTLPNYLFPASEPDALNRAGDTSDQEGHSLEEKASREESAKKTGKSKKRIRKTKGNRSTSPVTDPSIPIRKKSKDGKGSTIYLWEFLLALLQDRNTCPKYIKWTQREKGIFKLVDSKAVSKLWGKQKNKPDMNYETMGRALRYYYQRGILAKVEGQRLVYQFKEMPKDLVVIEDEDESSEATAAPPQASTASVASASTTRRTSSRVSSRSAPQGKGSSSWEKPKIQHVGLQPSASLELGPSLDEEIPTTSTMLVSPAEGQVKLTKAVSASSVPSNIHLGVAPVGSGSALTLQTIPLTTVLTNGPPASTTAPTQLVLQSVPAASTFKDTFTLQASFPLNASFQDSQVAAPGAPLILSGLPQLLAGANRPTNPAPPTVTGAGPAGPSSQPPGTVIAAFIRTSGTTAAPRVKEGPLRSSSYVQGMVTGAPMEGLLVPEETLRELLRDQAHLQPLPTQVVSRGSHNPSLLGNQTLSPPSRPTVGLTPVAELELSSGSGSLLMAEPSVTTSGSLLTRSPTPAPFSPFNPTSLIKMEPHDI
ETV6, sequence (P41212 whole entry): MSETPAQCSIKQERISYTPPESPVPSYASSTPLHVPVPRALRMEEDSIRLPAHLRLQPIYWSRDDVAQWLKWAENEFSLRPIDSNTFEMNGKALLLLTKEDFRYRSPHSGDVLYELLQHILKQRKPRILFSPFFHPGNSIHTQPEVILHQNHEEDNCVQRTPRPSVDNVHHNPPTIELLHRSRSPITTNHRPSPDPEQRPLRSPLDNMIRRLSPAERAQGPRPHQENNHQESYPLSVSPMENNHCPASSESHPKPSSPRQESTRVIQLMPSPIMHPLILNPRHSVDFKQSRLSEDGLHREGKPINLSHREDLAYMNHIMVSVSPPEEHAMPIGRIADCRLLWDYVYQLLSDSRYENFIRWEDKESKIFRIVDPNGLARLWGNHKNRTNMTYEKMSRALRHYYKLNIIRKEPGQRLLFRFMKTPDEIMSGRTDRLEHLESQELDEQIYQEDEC

In the case of CTATAA, the binding signal (FEV) is reported as 1.16 fold enrichment (6-mer frequency, TF over GST control), the binding signal (ETV5) is reported as 1.23 fold enrichment (6-mer frequency, TF over GST control) and the binding signal (HSF1) is reported as 1.51 fold enrichment (6-mer frequency, TF over GST control). For the same sequence, the binding signal (SPIC) was 1.35 fold enrichment (6-mer frequency, TF over GST control), the binding signal (ELF4) was 1.26 fold enrichment (6-mer frequency, TF over GST control) and the binding signal (ELK4) was 1.36 fold enrichment (6-mer frequency, TF over GST control). For the same sequence, the binding signal (ETV2) was 1.15 fold enrichment (6-mer frequency, TF over GST control), the binding signal (ELF3) was 1.25 fold enrichment (6-mer frequency, TF over GST control) and the binding signal (CRX) was 1.83 fold enrichment (6-mer frequency, TF over GST control). For the same sequence, the binding signal (ETV1) was 1.2 fold enrichment (6-mer frequency, TF over GST control), the binding signal (ERF) was 1.29 fold enrichment (6-mer frequency, TF over GST control) and the binding signal (ETV3L) was 1.14 fold enrichment (6-mer frequency, TF over GST control). The binding signal (ETS2) was 1.28 fold enrichment (6-mer frequency, TF over GST control), the binding signal (SPDEF) was 1.34 fold enrichment (6-mer frequency, TF over GST control) and the binding signal (ETV7) was 1.22 fold enrichment (6-mer frequency, TF over GST control). The binding signal (ELF5) was 1.2 fold enrichment (6-mer frequency, TF over GST control), the binding signal (ETV3) was 1.14 fold enrichment (6-mer frequency, TF over GST control) and the binding signal (ETV6) was 1.16 fold enrichment (6-mer frequency, TF over GST control).
